Screening results deposited in PubChem by Sanford-Burnham Center for Chemical Genomics.
An excerpt weighted towards active compounds, which were near 31% of everything screened.
CYP2C19 act – human CYP2C19 activators, primary screen, biochemical, luminescence; Cytochrome P450 2C19 (Homo sapiens), P33261; recombinant CYP2C19, luciferin-H EGE luminescence; active compounds read high; 0 = fully inhibited enzyme, 1 = untreated enzyme; activation factor at 5 µM; 96,000 tested, under 10 active;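 active means activation factor of at least 2 at 5 µM in the primary screen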;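 further: 0 = wells with 2.5 mM tranylcypromine and 1 = vehicle-only wells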
Target sequence (P33261 whole entry, looked up): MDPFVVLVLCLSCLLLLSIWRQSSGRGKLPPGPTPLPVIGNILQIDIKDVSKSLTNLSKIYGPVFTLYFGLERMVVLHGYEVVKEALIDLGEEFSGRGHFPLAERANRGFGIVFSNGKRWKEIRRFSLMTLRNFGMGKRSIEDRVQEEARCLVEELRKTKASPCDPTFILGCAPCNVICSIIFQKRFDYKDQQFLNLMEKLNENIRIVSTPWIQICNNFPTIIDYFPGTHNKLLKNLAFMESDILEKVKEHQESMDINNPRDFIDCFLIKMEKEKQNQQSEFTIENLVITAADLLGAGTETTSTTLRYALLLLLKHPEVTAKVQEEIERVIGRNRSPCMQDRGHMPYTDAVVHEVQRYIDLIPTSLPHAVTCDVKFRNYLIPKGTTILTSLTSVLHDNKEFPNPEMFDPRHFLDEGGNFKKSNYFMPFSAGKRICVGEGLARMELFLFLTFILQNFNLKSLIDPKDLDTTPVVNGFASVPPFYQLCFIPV
CYP2C9 activ – human CYP2C9 activators, primary screen, biochemical, luminescence; 1.4% of 96,000 active; activation factor at 5 µM; Cytochrome P450 2C9 (Homo sapiens), P11712; AID 1024, 2008; recombinant CYP2C9, luciferin-H conversion; active compounds read high; factor 1 = untreated enzyme, 0 = blocked;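 active means activation factor of 2 or more for CYP2C9 at a 5 µM dose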;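 further: 0 = sulfaphenazole-blocked wells and 1 = vehicle-only wells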
CYP2C19 inh – blockers of cytochrome P450 2C19 activity – biochemical, luminescence, ADME assay, primary screen | P33261 | CYP2C19 Supersomes, luciferin-H EGE luminescence, 30 min | inhibition, % at 5 µM | 21% of 96,000 active | AID 778, 2007;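 active means CYP2C19 inhibition above a set limit at 5 µM in the primary screen, cut at about 50% in these data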;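 further: plate controls were negative control wells for no effect and 2.5 mM tranylcypromine positive control for full effect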
CYP2C9 inh – blockers of cytochrome P450 2C9 activity – biochemical, luminescence, ADME assay, primary screen. CYP2C9 Supersomes, luciferin-H conversion. inhibition, % at 5 µM. 20% of 96,000 active. AID 777, 2007;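 active means blocking of liver enzyme CYP2C9 beyond about 50% at 5 µM, limit read from the data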
Numbers without * were called inactive.

SMILES	CYP2C19 act	CYP2C9 activ	CYP2C19 inh	CYP2C9 inh
Clc1ccc(OCc2nn3c(-c4ccco4)nnc3s2)cc1	0.8	0.8	21	17
Cc1ccc(CSc2nnc(C(F)(F)F)n2Cc2ccc(F)cc2)cc1	0.6	0.3	42	69*
O=C(CO/N=C/c1cccc([N+](=O)[O-])c1)Nc1ccc2ccccc2c1	1.1	0.1	-11	88*
Cc1ccc(NC(=O)Cn2nc([N+](=O)[O-])c(Br)c2C)cc1C	0.9	0.9	6	7
COc1ccccc1NC(=O)CCn1cccc1	0.9	1.7	12	-72
COc1ccccc1N1CCN(S(=O)(=O)c2ccccc2F)CC1	0.4	0.4	64*	64*
CCOC(=O)CNC(=O)C(=O)c1c(O)[nH]c2ccccc12	1	1	3	-5
C[C@H](N)c1nnc(SCc2ccc(Cl)cc2Cl)o1	0	0.2	100*	82*
Cc1nn(-c2ccc(Cl)c(Cl)c2)c(=O)c2ccccc12	0.9	1	7	3
COCc1nnc(NC(=O)C(C)C)s1	0.9	0.8	10	17
S=C(NCc1ccco1)Nc1ccc(Cl)c(Cl)c1	0.5	0.6	53*	36
O=C(Cc1ccccc1)Nc1ccc(N2CCOCC2)cc1N1CCOCC1	0.7	0.8	29	16
CCOc1ccc(-c2nnn(CC(=O)c3cc(OC)ccc3OC)n2)cc1	0.9	1.6	12	-57
O=C(NCc1ccccc1)N[C@@H](Cc1ccccc1)C(=O)O	0.8	1	17	-4
COc1ccc2cc(CN(Cc3ccco3)C(c3nnnn3C3CCCCC3)C(C)C)c(=O)[nH]c2c1 (stereo not drawn)	0.8	0.6	20	45
O=c1cc(C23CC4CC(CC(C4)C2)C3)[nH][nH]1	1.2	0.4	-21	56*
Cc1cccc(C)c1NC(=O)CSCC(=O)c1ccc(O)c(O)c1	1	1.2	-4	-23
CCc1nnc(NC(=O)Cn2c(=O)oc3ccccc32)s1	0.4	0.3	64*	73*
CC1(C)Cc2c(C#N)c(SCCC#N)nc(N3CCOCC3)c2CS1	0.5	0.1	51*	92*
Cc1ccc2c(CC(=O)NCc3ccco3)coc2c1C	0	1.5	99*	-54
CC(=O)OC(C(=O)NCc1ccco1)c1ccncc1 (stereo not drawn)	0.7	0.4	31	55*
c1ccc(COn2nnc3ccccc32)c(COn2nnc3ccccc32)c1	0	0.1	99*	93*
COc1ccnc(Oc2ccc(C)cc2C)c1C#N	0.6	0.9	39	8
O=C(Nc1ccc(-c2nc3ccccc3o2)cc1)c1ccc(N2C(=O)C3C4C=CC(C4)C3C2=O)cc1 (stereo not drawn)	1.2	0.9	-19	7
COc1ccccc1C1C2C(=O)N(c3ccccc3)C(=O)C2ON1c1ccccc1 (stereo not drawn)	0.2	0.1	77*	86*
SMILES	CYP2C19 act	CYP2C9 activ	CYP2C19 inh	CYP2C9 inh
CCOC(=O)COc1ccc(S(=O)(=O)Nc2ccc3c(c2)OCCO3)cc1	0.9	0.9	6	7
CNc1ncc(C(=O)c2ccc(Cl)cc2)s1	0.3	0.5	65*	47
O=C(O)c1cn(-c2ccc(F)c(F)c2)c2c(F)c(F)c(F)c(F)c2c1=O	0.9	0.9	9	7
O=C(c1n[nH]c2c1CCCC2)n1ccnc1	0.8	0.5	16	52*
Cc1ccc(-c2nsc3c(N4CCN(C(=O)c5ccco5)CC4)ncnc23)cc1	0.9	0.8	10	23
O=C(COc1ccccc1)NC(NC(=S)Nc1ccccc1O)C(Cl)(Cl)Cl (stereo not drawn)	0.1	0.2	93*	83*
Clc1ccccc1-c1nn2c(Cn3cnc4ccccc43)nnc2s1	0.4	0.7	58*	25
COc1cccc(N2CCN(C(=S)NCc3ccco3)CC2)c1	0.5	0.3	53*	68*
Cc1nn(-c2ccccc2)c(Cl)c1/C=C(\CC(=O)O)c1nc2ccccc2s1	0.8	0.3	19	74*
Cc1c(C)c2cc(Cl)c(OCc3nn[nH]n3)cc2oc1=O	0.1	0.1	92*	94*
CCOc1ccc(Cl)cc1CNCCNCC(C)O (stereo not drawn)	1.1	1	-13	-5
